# PubChem BioAssay AID619 (University of Pittsburgh Molecular Library Screening Center, 2007)
# In all, about 97,000 compounds went through this assay and about 520 (0.54%) were called active.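 Rule for the calls: active = inhibition of 50% or more in the single-concentration screen; inactive = inhibition below 50%.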 Many of the other results were omitted from the sample, so actives are more common in it than they were.
# Molecular target: Serine/threonine-protein kinase PLK1 (Homo sapiens) (UniProt P53350)
# Experiment: Plk1 peptide phosphorylation blockers – biochemical, TR-FRET, primary screen (AID 619);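 note: 0% = DMSO max control and 100% = H-89 dihydrochloride min control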
# Conditions: recombinant PLK1 kinase, at 10 µM, active compounds read high
# Sequence of Serine/threonine-protein kinase PLK1 (Homo sapiens) (P53350 whole entry, looked up): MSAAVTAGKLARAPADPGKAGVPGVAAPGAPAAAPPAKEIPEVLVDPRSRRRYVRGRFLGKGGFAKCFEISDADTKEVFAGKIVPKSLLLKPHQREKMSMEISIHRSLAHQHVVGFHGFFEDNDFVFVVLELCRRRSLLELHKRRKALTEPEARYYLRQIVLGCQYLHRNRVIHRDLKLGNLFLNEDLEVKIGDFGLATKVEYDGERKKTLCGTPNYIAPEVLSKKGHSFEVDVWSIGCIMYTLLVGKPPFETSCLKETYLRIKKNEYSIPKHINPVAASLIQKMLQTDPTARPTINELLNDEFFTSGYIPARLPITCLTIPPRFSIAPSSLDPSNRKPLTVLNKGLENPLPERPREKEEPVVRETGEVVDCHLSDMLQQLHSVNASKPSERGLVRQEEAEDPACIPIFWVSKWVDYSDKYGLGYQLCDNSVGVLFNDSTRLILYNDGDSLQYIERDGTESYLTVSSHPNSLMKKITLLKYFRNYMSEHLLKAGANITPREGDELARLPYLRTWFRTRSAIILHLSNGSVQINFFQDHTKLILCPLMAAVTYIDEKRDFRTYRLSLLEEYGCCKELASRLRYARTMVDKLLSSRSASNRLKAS
row,SMILES,inhibition
1,CCSc1nnc(NC(=O)Cc2ccccc2OC)s1,-15.2% (inactive)
2,Cn1nc(-c2ccccc2)c(CSc2cccc(Cl)c2)c1Cl,-5.77% (inactive)
3,CCOC(=O)c1c(NC(=S)Nc2ccccc2)sc2c1CCN(C)C2,-13.1% (inactive)
4,COc1ccc(/C=C/C(=O)Nc2c(C)nn(C)c2C)cc1COc1ccc(Br)cc1,-7.02% (inactive)
5,Cc1ccc2nc(SC(C)C(=O)NCc3ccco3)[nH]c2c1 (stereo unspecified),1.32% (inactive)
6,CN1/C(=C\C=C2\N=C(c3ccc(F)cc3)OC2=O)C(C)(C)c2ccccc21,-25.2% (inactive)
7,CC(C)C[C@@H](N)c1nnc(SCC(=O)c2ccc(Cl)cc2)o1,-3.08% (inactive)
8,O=C(CNC(=O)Cc1ccccc1)NCC(=O)OCC(=O)c1ccccc1Cl,-4.92% (inactive)
9,Cc1cc(C)c2c3c(sc2n1)C(c1ccccc1)C(C#N)=C(N)O3 (stereo unspecified),-9.36% (inactive)
10,Cc1ccc(NC(=O)c2ccc(CSc3ncnc4nc[nH]c34)cc2)c(C)c1,27.2% (inactive)
11,CCCc1nnc(NC(=O)CN2C(=O)c3ccccc3S2(=O)=O)s1,-11% (inactive)
12,FC(F)(F)c1cc(C(F)(F)F)c2ccc(N3CCN(c4ccccc4)CC3)nc2n1,-4.18% (inactive)
13,CCN(CC)CCNc1ccc(Cl)cc1[N+](=O)[O-],-12.3% (inactive)
14,CCOC(=O)N1CCN(Cc2nc(N)nc(Nc3ccc(C)cc3)n2)CC1,-13.1% (inactive)
15,O=C(/C=C/Nc1ccccc1OC(F)(F)F)C(F)(F)F,-3.23% (inactive)
16,Cc1ccc(S(=O)(=O)NCC(=O)N2CCN(c3ccccn3)CC2)cc1,-12% (inactive)
17,CC(=O)c1cn(CCCCCCCCCCn2cc(C(C)=O)c(=O)[nH]c2=O)c(=O)[nH]c1=O,-6.55% (inactive)
18,Fc1ccccc1COc1ccccc1CNCc1ccncc1,-5.47% (inactive)
19,C=CCNC(=S)N/N=C/c1ccc(OCc2ccccc2)cc1,7.95% (inactive)
20,O=C1c2ccccc2C(=O)N1CC1c2ccccc2CCN1S(=O)(=O)c1ccccc1 (stereo unspecified),-13.2% (inactive)
21,COc1ccc(NC(=O)Cn2nnc(C(=O)NCCc3ccc(OC)c(OC)c3)c2N)cc1,-3.12% (inactive)
22,Cc1c(Nc2cc(N3CCCC(C)C3)c3nonc3c2[N+](=O)[O-])c(=O)n(-c2ccccc2)n1C (stereo unspecified),-8.74% (inactive)
23,CCOc1ccc(CN(Cc2ccco2)S(=O)(=O)c2ccc(-n3cnnn3)c(OC)c2)cc1,-4.62% (inactive)
24,Cc1cc(S(=O)(=O)NC2CCCCC2)ccc1OCC(=O)NCc1cccnc1,-6.44% (inactive)
25,Cc1ccccc1CSCCNC(=O)c1ccc(Cl)c(S(=O)(=O)N2CCOCC2)c1,-1.84% (inactive)
26,CC1CN(c2cc(=O)n(-c3cccc(Br)c3)c(=O)[nH]2)CC(C)O1 (stereo unspecified),-9.28% (inactive)
